Results from PubChem BioAssay AID1259415 (National Center for Advancing Translational Sciences (NCATS), 2018).
The campaign covered roughly 410,000 compounds. About 18,000 (4.4%) were called active. Inconclusive results (about 7%) are left out. Rule as the data show it: active = activity change below about -60%; inconclusive = no clear call, values can overlap the other calls; inactive = above about -39%. This excerpt belongs to a sample that is enriched for actives.

Assay: qHTS Assay for inhibitors of the human cytomegalovirus (HCMV)
Details: HFF cells, HCMV-luciferase reporter, 72 h; at 57.5 µM; active compounds read low
Procedure, shortened: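 Luciferase read-out from HCMV-luciferase-infected HFFs (MOI 1 PFU/cell) 72 h post infection at 37C; compounds added after 16 h cell attachment; activity normalized between buffer-only basal and Salinomycin (10uM) inhibitor controls.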
% is scaled to controls: 0 for no effect and ±100 for the full control effect.

| Compound | activity change, negative = inhibition |
| --- | --- |
| CCOc1ccc(C(CC(=O)O)NC(=O)COc2ccccc2)cc1 (stereo unspecified) | 36.3% (inactive) |
| O=C(NC1CC(=O)N(c2ccccc2)C1)c1ccco1 (stereo unspecified) | 43.8% (inactive) |
| Cc1ccc(-n2c(=O)c3cccnc3n2CC(=O)NCc2ccc(F)cc2)cc1C | -0.36% (inactive) |
| COc1ccc(-c2onc(C)c2C)cc1S(=O)(=O)NCC1CCN(Cc2cccc(F)c2)CC1 | 0% (inactive) |
| COc1ccc2c(CC(=O)N3CCc4cc(OC)c(OC)cc4C3)coc2c1 | -13.1% (inactive) |
| CC(=O)N1CCc2c(sc(NC(=O)CCS(=O)(=O)c3ccc(C)cc3)c2C(N)=O)C1 | 5.61% (inactive) |
| O=C(COc1ccc(NC(=O)c2ccccc2[N+](=O)[O-])cc1)c1ccc(F)cc1 | -16.6% (inactive) |
| NC(=O)C(Cc1ccccc1)NC(=O)C12CC3CC(CC(C3)C1)C2 (stereo unspecified) | 50.8% (inactive) |
| Cc1nc(Nc2ccc(S(=O)(=O)N3CCCC3)cc2)c2nnn(Cc3ccccc3)c2n1 | -1% (inactive) |
| Cc1cc(=O)oc2cc(OCC3CC(c4ccccc4Cl)=NO3)ccc12 (stereo unspecified) | -90.9% (active) |
| COc1ccccc1C(=O)Nc1c(C(=O)Nc2ccc(C)cc2)oc2ccccc12 | 14.6% (inactive) |
| CC(c1ccco1)N(C(=O)c1ccc(S(=O)(=O)N2CCCCC2)cc1)c1ccccn1 (stereo unspecified) | -14.3% (inactive) |
| Cc1c(Cl)cccc1NC(=O)c1noc2c1CCCC2 | -4.84% (inactive) |
| COc1ccc(-c2nc(CN3CCC(C(=O)NCCN(CC(C)C)CC(C)C)CC3)c(C)o2)cc1OC | -0.431% (inactive) |
| C/C(=N\NC(=O)c1cc2c(s1)CCC(C)C2)c1cccnc1 (stereo unspecified) | -78.9% (active) |
| CCCCC(=O)Nc1ccc(C(=O)Nc2cc(C(F)(F)F)ccc2Cl)cc1 | -64% (active) |
| Cc1cc(Nc2ccc(Br)cc2F)n2ncnc2n1 | 3.15% (inactive) |
| CC(=O)Nc1cc(C(=O)NCc2ccc(F)cc2)ccc1Sc1ccc(F)cc1 | -2.97% (inactive) |
| COc1ccc(OC)c(NC(=O)Cn2c(=O)n(Cc3ccccc3)c(=O)c3ccccc32)c1 | -3.04% (inactive) |

| Compound | activity change, negative = inhibition |
| --- | --- |
| OC[C@@H]1CN(C2CCCC2)C[C@H](n2cnc3c(NC4CCC4)ncnc32)O1 | -6.08% (inactive) |
| CC(=O)c1sc(N2C(=O)c3oc4ccccc4c(=O)c3C2c2ccc(C)cc2)nc1C (stereo unspecified) | 24.4% (inactive) |
| COc1cccc(CNS(=O)(=O)c2ccc3c(c2)N(C(C)=O)CCS3)c1 | -73.4% (active) |
| C=Cn1cc[n+](CC(=O)c2ccc(OC)c(OC)c2)c1 | -10.4% (inactive) |
| Cc1ccc(S(=O)(=O)N2CCC(C(=O)NCCC3=CCCCC3)CC2)cc1C | -15.1% (inactive) |
| O=C(CSc1nnc(CNC(=O)c2ccc(F)cc2)o1)Nc1ccc2c(c1)OCO2 | -6.33% (inactive) |
| COc1cccc(CNc2nc(C(F)(F)F)nc3ccccc23)c1 | -73.3% (active) |
| CCc1ccccc1NC(=O)c1ccc(F)c(S(=O)(=O)NC2CCCCCC2)c1 | 27% (inactive) |
| CCOC(=O)c1cc2c(=O)n3ccccc3nc2n(Cc2ccco2)c1=NC(=O)c1ccc(F)cc1 | -0.814% (inactive) |
| CC(=O)N1CCc2c(sc(NC(=O)CCS(=O)(=O)c3ccccc3)c2C#N)C1 | -99.8% (active) |
| CCc1ccc(Nc2n[n+](-c3ccccc3)c(-c3cccc(Cl)c3Cl)s2)cc1 | -69.1% (active) |
| Cc1cc(NC(=O)C(C)SCC(=O)Nc2ccccc2N2CCCCC2)no1 (stereo unspecified) | -18.8% (inactive) |
| Cc1cc(C)nc(-n2nc(C)cc2NC(=O)c2ccc(F)cc2F)n1 | -89.4% (active) |
| CC(C)C(C(=O)NC(C)(C)CC(C)(C)C)N1C(=O)C(=O)c2ccccc21 (stereo unspecified) | 229% (inactive) |
| COC1=C[C@@H]2[C@@H]3Cc4ccc(OC)c(O)c4[C@]2(CCN3C)CC1=O | -68% (active) |
| COC(=O)[C@H](CCSC)NC(=O)Nc1ccc(OC)cc1 | 10.5% (inactive) |
| Cc1ccc2nc(-c3ccccc3)c(CC3CCCCC3)n2c1 | 43.3% (inactive) |
| CCC(=O)c1ccc(OCC(O)Cn2nc(C)c(C(C)=O)c2C)cc1 (stereo unspecified) | -74.9% (active) |
| CCCCCn1c(=O)[nH]c2cc(C(=O)NCCN(C)CCCC)ccc2c1=O | -33.3% (inactive) |

| Compound | activity change, negative = inhibition |
| --- | --- |
| COC(=O)c1ccccc1NC(=O)c1ccc(COc2ccccc2Cl)o1 | 14.7% (inactive) |
| COc1ccccc1CN1CCC(CNC(=O)c2cnn(-c3cccc(Cl)c3)c2C2CCN(C(=O)OC(C)(C)C)CC2)CC1 | -108% (active) |
| CCn1c2ccccc2c2nnc(N3CCN(c4cc(C)ccc4C)CC3)nc21 | -34% (inactive) |
| CCCNC(=O)c1ccc(Cn2c(SCC(N)=O)nc3ccccc3c2=O)cc1 | 4.58% (inactive) |
| O=C(O)c1ccc(OCC2CCCO2)cc1 (stereo unspecified) | 63.5% (inactive) |
| Cc1ccc(OCC(=O)Nc2ccc(Cl)c(-c3nc4ccccc4[nH]3)c2)cc1C | -26.2% (inactive) |
| O=c1cc(O)c(-c2cccc(C(F)(F)F)c2)c(Cl)[nH]1 | -14.8% (inactive) |
| Cc1ccc(C)c(Oc2c(C(F)(F)F)oc3c(CN4CCN(C)CC4)c(O)ccc3c2=O)c1 | -2.3% (inactive) |
| Cc1ccccc1C(=O)Nc1cc(C)c(O)c(-c2nc3ccccc3o2)c1 | -13.9% (inactive) |
| O=S(=O)(c1ccc(Br)c2ccccc12)N1CCOCC1 | -15% (inactive) |
| O=C(O)CN1c2cccc3cccc(c23)S1(=O)=O | 24.9% (inactive) |
| O=C(NCCc1csc(-c2ccc(C(F)(F)F)cc2)n1)C(=O)Nc1ccc(F)c(Cl)c1 | -16.3% (inactive) |
| O=C(CCc1nc(CN2CCN(S(=O)(=O)c3ccc(F)cc3)CC2)no1)N1CCCCC1 | -35.8% (inactive) |
| N#Cc1cccc(CN2CCC(=O)N([C@H](CO)c3ccccc3)CC2)c1 | -24.2% (inactive) |
| COc1ccc(NC(=O)NNC(=O)COc2cc(C)c(Cl)c(C)c2)c(OC)c1 | -4.84% (inactive) |
| COc1ccccc1CNC(=O)CS(=O)(=O)c1cccc2nsnc12 | 22.9% (inactive) |
| Cc1cc(C)cc(Nc2ncnc3onc(-c4ccc(F)cc4)c23)c1 | -23.4% (inactive) |
| COc1ccccc1C(=O)Nn1c(-c2cccs2)nc2ccccc2c1=O | -71.7% (active) |
